# PubChem BioAssay (NCATS)
# Inconclusive results are not listed. Where a call stands in place of a potency, no number is given. The source made the active and inactive calls. Unless noted, calls come from the whole dose curve.
# How the values were obtained:
# [1] = Primary qHTS for Huh7 cytotoxicity: counterscreen for inhibitors of MERS-S pseudotyped particle cell entry (AID 1479147)
# [2] = Primary qHTS for inhibitors of MERS-S pseudo-typed particle cell entry (AID 1479149); note: nearly all actives have a fitted effect of over 60% in size; note: potency is the fitted concentration of half-maximal effect
# [3] = Primary qHTS for Vero E6 cytotoxicity: counterscreen for inhibitors of SARS-S pseudo-typed particle cell entry (AID 1479150)
# [4] = target: Calcium and integrin-binding protein 1 (Homo sapiens) (UniProt Q99828); assay: Primary qHTS for Identification of Calcium Integrin Binding Protein 1 (CIB1) Competitor (AID 1508620; active = well fitted curve in the direction sought with a large enough effect; an effect the other way counts as inactive or inconclusive;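 note: GST tagged CIB1 binding a fluorescein labelled alphaIIb integrin peptide tracer; top concentration of the series differs between compounds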)
# Method in brief: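 Fluorescence polarization competition: GST-tagged CIB1 (1 uM final) preincubated with compound 15 min at room temperature, then FITC-labelled alphaIIb peptide (100 nM final) added. After 15 min at room temperature, polarization read at Ex 480/Em 540.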
# [5] = Primary qHTS for inhibitors of La Crosse Virus (LACV) - induced cell death in SH-SY5Y cells (AID 1508616; active = well fitted curve in the direction sought with a large enough effect; an effect the other way counts as inactive or inconclusive;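 note: top concentration of the series differs between compounds; higher means more rescue of cells from virus-induced death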)
# Method in brief: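 Protection against LACV-induced cell death is scored in SH-SY5Y cells exposed to compounds and virus (0.01 MOI) for 6 days. Data normalized to virus-infected DMSO wells and virus-free DMSO wells.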
# [6] = target: Calcium and integrin-binding protein 1 (Homo sapiens) (UniProt Q99828); assay: Validation qHTS for Identification of Calcium Integrin Binding protein 1 (CIB1) Competitor (AID 1508618; active = well fitted curve in the direction sought with a large enough effect; an effect the other way counts as inactive or inconclusive)
# Method in brief: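 CIB1-GST (1 uM final) incubated 15 min at room temperature with compounds (up to 114 uM), then FITC-labelled alphaIIb peptide (100 nM) added. FP read (Ex 480/Em 540) after 15 min, pH 7.4 buffer containing 5 mM CaCl2.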
# [7] = Confirmatory qHTS for VERO E6 Cytotoxicity Assay: Counterscreen for SARS-CoV-2 CPE Assay (AID 1508605); note: series mostly up to about 20 µM; nearly all actives have a fitted effect of over 60% in size
# [8] = Confirmatory qHTS for activators (rescue) of SARS-CoV-2 Cytopathic Effect (CPE) (AID 1508606); note: potency is the fitted concentration of half-maximal effect; nearly all actives have a fitted effect of over 70% in size
# Sequence of Calcium and integrin-binding protein 1 (Homo sapiens) (Q99828 whole entry, looked up): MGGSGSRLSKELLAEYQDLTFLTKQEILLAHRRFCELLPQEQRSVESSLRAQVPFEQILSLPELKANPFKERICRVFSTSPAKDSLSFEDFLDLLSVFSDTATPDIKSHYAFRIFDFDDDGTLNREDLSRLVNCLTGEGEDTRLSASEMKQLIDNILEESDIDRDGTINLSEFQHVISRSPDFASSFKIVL
smiles,measurement,setting,value
Cc1cn([C@H]2C[C@H](N=[N+]=[N-])[C@@H](CO)O2)c(=O)[nH]c1=O,Potency,[1],inactive
same,Potency,[2],inactive
same,Potency,[3],inactive
CCCC1CCCCN1 (configuration not stated),Potency,[1],inactive
same,Potency,[2],inactive
same,Potency,[3],inactive
same,Potency,[4],inactive
C=C(c1ccc(C(=O)O)cc1)c1cc2c(cc1C)C(C)(C)CCC2(C)C,Potency,[1],inactive
same,Potency,[2],inactive
same,Potency,[3],inactive
c1ccc2c(c1)Nc1ccccc1S2,Potency,[1],inactive
same,Potency,[2],inactive
same,Potency,[3],inactive
same,Potency,[5],inactive
same,Potency,[4],inactive
Cc1nc2n(c(=O)c1CCN1CCC(c3noc4cc(F)ccc34)CC1)CCCC2,Potency,[1],inactive
same,Potency,[3],inactive
CC(=O)O[C@@]12CO[C@@H]1C[C@H](O)[C@@]1(C)C(=O)[C@H](O)C3=C(C)[C@@H](OC(=O)[C@H](O)[C@@H](NC(=O)OC(C)(C)C)c4ccccc4)C[C@@](O)([C@@H](OC(=O)c4ccccc4)[C@H]21)C3(C)C,Potency,[1],inactive
same,Potency,[2],inactive
same,Potency,[3],inactive
Clc1ccc(COC(Cn2ccnc2)c2ccc(Cl)cc2Cl)cc1 (configuration not stated),Potency,[1],inactive
same,Potency,[2],25.1 µM (active)
same,Potency,[3],inactive
same,Potency,[5],inactive
same,Potency,[4],inactive
CN1CCN(C2=Nc3ccccc3Oc3ccc(Cl)cc32)CC1,Potency,[1],inactive
same,Potency,[3],inactive
Cc1cccc(C)c1NC1=NCCCS1,Potency,[1],inactive
same,Potency,[2],inactive
same,Potency,[3],inactive
same,Potency,[6],inactive
same,Potency,[4],inactive
OCCN1C[C@H](O)[C@@H](O)[C@H](O)[C@H]1CO,Potency,[1],inactive
same,Potency,[2],inactive
same,Potency,[3],inactive
Cc1ccccc1C(OCCN(C)C)c1ccccc1 (configuration not stated),Potency,[1],inactive
same,Potency,[3],inactive
C=C1CC[C@@]2(O)[C@H]3Cc4ccc(O)c5c4[C@@]2(CCN3CC2CC2)[C@H]1O5,Potency,[1],inactive
same,Potency,[2],inactive
same,Potency,[3],inactive
same,Potency,[4],inactive
O=C1[C@H](CC[C@H](O)c2ccc(F)cc2)[C@@H](c2ccc(O)cc2)N1c1ccc(F)cc1,Potency,[1],inactive
same,Potency,[2],inactive
same,Potency,[3],inactive
Cc1nc2n(c(=O)c1CCN1CCC(c3noc4cc(F)ccc34)CC1)CCC[C@H]2O,Potency,[1],inactive
same,Potency,[2],inactive
same,Potency,[3],inactive
C[C@H]1O[C@H](O[C@H]2[C@H](O)[C@@H](O)[C@@H](O[C@H]3[C@H](O)[C@@H](O)[C@H](O)O[C@@H]3CO)O[C@@H]2CO)[C@H](O)[C@@H](O)[C@@H]1N[C@H]1C=C(CO)[C@@H](O)[C@H](O)[C@H]1O,Potency,[1],inactive
same,Potency,[2],inactive
same,Potency,[3],inactive
O=C(c1ccccc1)c1ccc2n1CCC2C(=O)O (configuration not stated),Potency,[1],inactive
same,Potency,[2],inactive
same,Potency,[3],inactive
C#Cc1cccc(Nc2ncnc3cc(OCCOC)c(OCCOC)cc23)c1,Potency,[1],inactive
same,Potency,[3],inactive
CN(C)CC/C=C1\c2ccccc2COc2ccccc21,Potency,[1],inactive
same,Potency,[3],inactive
Oc1ccccc1-c1ccccc1,Potency,[1],inactive
same,Potency,[2],inactive
same,Potency,[3],inactive
same,Potency,[5],inactive
same,Potency,[4],inactive
C=C[C@H]1CN2CC[C@H]1C[C@@H]2[C@@H](O)c1ccnc2ccc(OC)cc12,Potency,[1],inactive
same,Potency,[3],inactive
CO[C@@]12[C@H](COC(N)=O)C3=C(C(=O)C(C)=C(N)C3=O)N1C[C@@H]1N[C@@H]12,Potency,[1],inactive
same,Potency,[3],inactive
CCN(CC)C(=S)SSC(=S)N(CC)CC,Potency,[2],inactive
CN1CCN(CCCN2c3ccccc3Sc3ccc(C(F)(F)F)cc32)CC1,Potency,[2],28.2 µM (active)
same,Potency,[3],inactive
C#C[C@]1(O)CC[C@H]2[C@@H]3CCC4=Cc5oncc5C[C@]4(C)[C@H]3CC[C@@]21C,Potency,[1],inactive
same,Potency,[3],inactive
CN1CCC(=C2c3ccccc3C=Cc3ccccc32)CC1,Potency,[1],inactive
same,Potency,[3],inactive
same,Potency,[7],inactive
CN1CCc2cccc3c2[C@H]1Cc1ccc(O)c(O)c1-3,Potency,[2],inactive
same,Potency,[3],inactive
Nc1nc(=S)c2[nH]cnc2[nH]1,Potency,[2],inactive
OCCOCCN1CCN(C(c2ccccc2)c2ccc(Cl)cc2)CC1 (configuration not stated),Potency,[1],inactive
same,Potency,[3],inactive
Clc1ccc(CCC(Cn2ccnc2)Sc2c(Cl)cccc2Cl)cc1 (configuration not stated),Potency,[1],inactive
same,Potency,[3],inactive
same,Potency,[5],inactive
same,Potency,[4],inactive
COc1cc2nc(N(C)CCCNC(=O)C3CCCO3)nc(N)c2cc1OC (configuration not stated),Potency,[1],inactive
same,Potency,[3],inactive
CNCCCN1c2ccccc2CCc2ccccc21,Potency,[1],inactive
same,Potency,[3],inactive
same,Potency,[7],inactive
O=C1CCc2cc(OCCCCc3nnnn3C3CCCCC3)ccc2N1,Potency,[1],inactive
same,Potency,[3],inactive
CN(Cc1cnc2nc(N)nc(N)c2n1)c1ccc(C(=O)N[C@@H](CCC(=O)O)C(=O)O)cc1,Potency,[2],inactive
CC(CN1c2ccccc2Sc2ccccc21)N(C)C (configuration not stated),Potency,[1],inactive
same,Potency,[3],inactive
same,Potency,[7],inactive
same,Potency,[8],11.2 µM (active)
COC(=O)C1=C(C)NC(C)=C(C(=O)OCCN(C)Cc2ccccc2)C1c1cccc([N+](=O)[O-])c1 (configuration not stated),Potency,[1],inactive
same,Potency,[3],inactive
